Test [1] has as its target Cellular tumor antigen p53 (Homo sapiens) (UniProt P04637). In words: Primary qHTS for small molecule compounds that upregulate eGFP-tagged delta133p53alpha (in N-terminal) cells. (AID 2060322).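 For activation: cells pre-induced with doxycycline then dosed without doxycycline; series mostly up to about 56 µM; 0% = DMSO vehicle and 100% = reference activator.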 Note: nearly all actives have a fitted effect of over 75% in size. Note: potency is the fitted concentration of half-maximal effect. The note with it: NCI-H358 eGFP-delta133p53alpha fluorescence, 24 h; activation: hits give high values. In short, it runs like this:
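NCI-H358 cells pre-induced 24 h with 10 ng/ml doxycycline for eGFP-delta133p53alpha, plated dox-free and exposed 24 h at 37C to titrated compounds. Fixed, Hoechst-stained; gated GFP peak intensity by laser scanning cytometry, normalized to DMSO (0%) and 57.5 uM 5-azacytidine (100%).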
On the technique in general: qHTS replaces the single test concentration by a dilution series.

In test [2] the target is Aldehyde dehydrogenase, mitochondrial (Homo sapiens) (UniProt P05091). Description: qHTS for Inhibitors of the Aldehyde Dehydrogenase Family (ALDH2) Primary screen (AID 2061308).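 Note: plate controls were vehicle for no effect and reference inhibitor for full effect; nearly all actives have a fitted effect of over 55% in size.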
The target in test [3] is Retinaldehyde dehydrogenase 3 (Homo sapiens) (UniProt P47895). In words: qHTS for Inhibitors of the Aldehyde Dehydrogenase Family (ALDH1A3) Validation screen (AID 2061312). Note: % is set by controls: 0 for no effect and ±100 for the full control effect; nearly all actives have a fitted effect of over 45% in size.
The target is the same in test [4]. Description: qHTS for Inhibitors of the Aldehyde Dehydrogenase Family (ALDH1A3) Primary screen (AID 2061315).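 Note: plate controls were DMSO vehicle for no effect and reference inhibitor for full effect.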
A short description of test [5]: BET inhibitor-based combinations targeting novel dependencies in MECOM-rearranged (r) AML: SET-2 cell line (AID 2202231).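 Note: plate controls were DMSO treated cells for no effect and wells without cells for full effect; nearly all actives have a fitted effect of over 35% in size.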 The note with it: SET-2 AML cells viability, CellTiter-Glo luminescence, 48 h; viability: hits give low values, series mostly up to about 46 µM. In short, it runs like this:
(§1)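 AML cell lines seeded at 500 cells/well, treated with 11-point dose curves for 48 h. Viability by CellTiter-Glo luminescence, normalised to DMSO and empty wells; activity expressed as AUC and per-cell-line Z-transformed AUC.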
A general note: Cellular ATP, detected with luciferase, serves as a proxy for viable cell number.

Test [6] is described as follows: BET inhibitor-based combinations targeting novel dependencies in MECOM-rearranged (r) AML: MV-4-11 cell line (AID 2202233). Note: nearly all actives have a fitted effect of over 45% in size. Note: potency is the fitted concentration of half-maximal effect. In short, it runs like this: (§2)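 Cells at 500/well were exposed for 48 hr to MIPE v5.0 drugs as 11-point dose curves. Viability was read by CellTiter-Glo luminescence and normalized to DMSO and empty-well controls. Activity was expressed as AUC and per-cell-line Z-AUC.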

The nature of test [7]: BET inhibitor-based combinations targeting novel dependencies in MECOM-rearranged (r) AML: UCSD-AML1 cell line (AID 2202235). Note: nearly all actives have a fitted effect of over 40% in size. Note: potency is the fitted concentration of half-maximal effect. A digest of the protocol:
as §2

Test [8] can be described thus: BET inhibitor-based combinations targeting novel dependencies in MECOM-rearranged (r) AML: AML-191 cell line (AID 2202236; note: nearly all actives have a fitted effect of over 35% in size; note: potency is the fitted concentration of half-maximal effect). A digest of the protocol:
as §1

A short description of test [9]: BET inhibitor-based combinations targeting novel dependencies in MECOM-rearranged (r) AML: AML-194 cell line (AID 2202237; note: nearly all actives have a fitted effect of over 40% in size; note: potency is the fitted concentration of half-maximal effect). A digest of the protocol:
as §1

Test [10] in a line: BET inhibitor-based combinations targeting novel dependencies in MECOM-rearranged (r) AML: HNT-34 cell line (AID 2202234). Note: nearly all actives have a fitted effect of over 35% in size. Note: potency is the fitted concentration of half-maximal effect. In short, it runs like this:
as §2

Test [11] is described as follows: BET inhibitor-based combinations targeting novel dependencies in MECOM-rearranged (r) AML: OCI-AML3 cell line (AID 2202232). Note: nearly all actives have a fitted effect of over 35% in size. Note: potency is the fitted concentration of half-maximal effect. The conditions noted are these: Potency: OCI-AML3 viability. A digest of the protocol: as §1

Where “and” joins values, the source holds several entries; their conditions need not be identical. Equal values may be shown once. Records with an inconclusive call do not appear. Values without a mark were called inactive. Calls of active or inactive are those of the source. Calls come from the whole dose curve; as a rule, active = well fitted curve in the direction sought with a large enough effect; inconclusive = small, poorly fitted or top-dose-only effect, or another doubt; inactive = no such curve, though single readings can be large; an effect the other way counts as inactive or inconclusive.

Chain of Cellular tumor antigen p53 (Homo sapiens) (P04637 whole entry, looked up): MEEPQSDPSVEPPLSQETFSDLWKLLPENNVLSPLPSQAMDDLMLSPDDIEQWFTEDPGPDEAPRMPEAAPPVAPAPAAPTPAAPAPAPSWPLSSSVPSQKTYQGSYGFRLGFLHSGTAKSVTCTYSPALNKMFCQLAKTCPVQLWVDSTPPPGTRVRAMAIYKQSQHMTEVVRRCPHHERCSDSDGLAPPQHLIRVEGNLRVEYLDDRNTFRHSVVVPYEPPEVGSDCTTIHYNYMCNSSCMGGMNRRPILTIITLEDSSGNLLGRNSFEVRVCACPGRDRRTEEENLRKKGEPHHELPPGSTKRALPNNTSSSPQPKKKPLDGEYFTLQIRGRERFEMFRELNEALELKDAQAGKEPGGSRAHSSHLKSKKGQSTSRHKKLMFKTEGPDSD

In the case of `COc1cc2c(NC3CCN(CC4CCCCC4)CC3)nc(N3CCCN(C(C)C)CC3)nc2cc1OCCCN1CCCCC1`, the Potency is 43.2 µM (active) in [1]; 6.61 µM (active) in test [6]; 10.5 µM (active) in test [7]; 9.34 µM (active) in [8]; 16.6 µM (active) in test [9]. The Potency result in [2], in test [3] and in test [4] was “inactive” each time. Further, the viability (as a rule, a read-out of living cells in per cent, often relative to untreated cells) in test [5] was 104%.

`Cc1ccc2nc(NC(=O)CSc3nc4c(c(=O)n3-c3ccccc3)SCC4)sc2c1`: in [1], the activation was 24.2% and -14.8%. Further, the Potency entry in test [2], in [3], in test [4], in [6], in test [10] and in test [7] was “inactive” throughout. Further, the Potency entry in test [8] and in test [9] was “inactive” in each case. Also, in test [5], the viability was 114%.

Consider `CN1CCC(COc2cnc(-c3cccc(Cn4nc(-c5cccc(C#N)c5)ccc4=O)c3)nc2)CC1`, for which the activation in test [1] was -3.12% and 9.55%. The Potency entry in test [2], in [3], in test [4], in [10], in test [7] and in [8] was “inactive” in each case. For the same compound, in test [5], the viability was 115%. Also, the Potency in [6] is 5.9 µM (active).

Regarding `NS(=O)(=O)OC[C@@H]1C[C@@H](n2ccc3c(N[C@H]4CCc5ccccc54)ncnc32)C[C@@H]1O`, in test [1], the activation is -7.64% and -2.39%. Besides, the Potency result in test [2], in [3] and in test [4] was “inactive” in each case. Besides, the Potency in test [11] is 0.372 µM (active); in [6] it was 0.209 µM (active); in test [10], 0.372 µM (active); in test [7], 0.59 µM (active); in test [8], 0.934 µM (active); in test [9] it was 0.934 µM (active).

On to `O=C1[C@H](CC[C@H](O)c2ccc(F)cc2)[C@@H](c2ccc(O)cc2)N1c1ccc(F)cc1`, for which the activation in [1] was -8.47% and 7.16%. For the same compound, the Potency entry in test [2], in test [3] and in [4] was “inactive” in each case. In addition, the Potency in [11] was 20.9 µM (active); in [6], 16.6 µM (active).

As for `CCc1nc(-c2cccc(C)c2)c(-c2ccnc(NC(=O)c3ccccc3)c2)s1`, the activation in [1] was 17.2%. Moreover, the Potency result in test [2], in test [3] and in [4] was “inactive” in each case. The figures for the Potency in test [11] and in test [6] were 0.0093 µM (active) and 10.5 µM (active), respectively.

`CCCCn1c(=O)n(Cc2ccccc2F)c(=O)c2[nH]c(Cc3ccc(NC(C)=O)cc3)nc21`: the activation in test [1] is 0.477%. Further, the Potency result in [2], in test [3], in test [4], in test [11], in [6] and in [7] was “inactive” each time. In addition, the Potency result in test [8] and in test [9] was “inactive” in each case.

In the case of `Cc1cc(Nc2ncnc3ccc(-c4ccc(CNCCS(C)(=O)=O)o4)cc23)ccc1Oc1ccn2ncnc2c1`, in test [1], the activation is 23.7% and 4.3%. Moreover, the Potency entry in test [2], in [3], in test [4], in [10], in [8] and in test [9] was “inactive” throughout. For the same compound, the viability in test [5] was 75.4%.

For `C[C@@]1(C(=O)Nc2ccc(F)nc2)CCCN1c1nc(Nc2cc(C3CC3)[nH]n2)c2cccn2n1`, the activation in [1] is 19.3%. In addition, the Potency entry in [2], in test [3] and in [4] was “inactive” throughout. Further, the Potency in test [11] was 0.0742 µM (active); in [6] it was 2.95 µM (active); in [9], 1.48 µM (active).

As to `C=C1[C@H](CO)[C@@H](O)C[C@@H]1n1cnc2c(=O)[nH]c(N)nc21`, the activation in [1] was -3.34%. In addition, the Potency entry in test [2], in [3], in test [4], in test [10] and in [9] was “inactive” each time. For the same compound, the viability in [5] is 117%. For the same compound, in [8], the Potency is 18.6 µM (active).

As for `O=C(O)CCNc1cc(N2CCc3ccccc3CC2)nc(-c2ccccn2)n1`, in test [1], the activation was -6.15% and -0.477% and 0.955%. Also, the Potency entry in test [2], in test [3], in test [4], in test [11], in [6] and in test [10] was “inactive” each time. Besides, the Potency result in [7], in test [8] and in [9] was “inactive” each time.

Take `Cn1cc(-c2ccc3nnc(C(F)(F)c4ccc5ncccc5c4)n3n2)cn1`: the activation in [1] is -10% and 1.43%. In addition, the Potency entry in [2], in [3], in [4], in test [7] and in test [9] was “inactive” each time. In addition, the viability in test [5] is 106%.

`O=C(O)C[C@H](O)C[C@H](O)/C=C/c1c(C2CC2)nc2ccccc2c1-c1ccc(F)cc1`: the activation in [1] was 15.3%. Also, the Potency result in test [2], in [3] and in test [4] was “inactive” throughout. The Potency was 1.05 µM (active) in test [11]; 2.09 µM (active) in [6]; 2.95 µM (active) in test [10]; 10.5 µM (active) in [8]; 13.2 µM (active) in test [9].

Take `Cc1ccc(Nc2cc(-c3cccc(N4C(=O)c5ccccc5C4=O)c3)ncn2)cc1NS(C)(=O)=O`: the activation in [1] was 19.8% and 20%. Besides, the Potency entry in [2], in test [3] and in test [4] was “inactive” in each case. Moreover, the Potency in test [6] was 10.5 µM (active).

With `Cc1nc(Nc2ncc(C(=O)Nc3c(C)cccc3Cl)s2)cc(N2CCN(CCO)CC2)n1`, the Potency was 9.53 µM (active) in test [1]; 13.2 µM (active) in [11]; 13.2 µM (active) in [6]; 7.42 µM (active) in [7]; 14.8 µM (active) in [8]; 11.8 µM (active) in test [9]. In addition, the Potency entry in test [2], in [3] and in test [4] was “inactive” in each case.

Take `C[C@H]1Oc2cc(cnc2N)-c2c(nn(C)c2C#N)CN(C)C(=O)c2ccc(F)cc21`: the activation in [1] is 1.43% and -2.96%. The Potency result in test [2], in test [3] and in [4] was “inactive” each time. In addition, the viability in [5] is 98.3%. The Potency in test [8] was 1.32 µM (active).

These data come from PubChem BioAssay (NCATS).
